Where “and” joins values, the source holds several entries; their conditions need not be identical. Equal values may be shown once. This is part of a sample that, as a whole, favours compounds with a hit. Of some 83,000 tested, about 20% had one in any assay.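 Cells were grown in 96-well plates and exposed to the test compound at a single concentration for 48 hours; results are reported as percent growth, with values below 10 considered active.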 Calls of active or inactive are those of the source. Where a SMILES comes first, the peptide text is derived from it. [ ]: non-standard residue; d: D form. ξ: configuration not given here. ξV = CC(C)C(N)C(=O)O

One assay deals with BT-549 breast. In words: NCI-60 one-dose screen, 48 h (100 = growth as untreated, 0 = no growth, -100 = all killed). The settings on record: 0.0025 µM. The method, then:
Growth inhibition of the BT-549 human tumor cell line is measured as a screen for anti-cancer activity. Cells are grown in 96 well plates and exposed to the test compound for 48 hours. Compounds are tested at a single concentration, which is 10^-5 M for most compounds. The reported endpoint is percent growth (GI% or GIPRCNT), where numbers from 0 - 100% represent growth inhibition, and numbers from -100% - 0 represent cell death. For example, a value of 40 represents 60% growth inhibition. A value of 0 means no net growth occurred over the course of the experiment. A value of -40 indicates 40% of cells at the beginning of the experiment died by the end of the experiment. A value of -100 means all cells are dead at the end of the experiment.
NCI-60 Human Tumor Cell Lines Screen was performed using the standard one-dose NCI protocol, which is described in more detail at https://dtp.cancer.gov/discovery_development/nci-60/default.htm.
Compounds with GIPRCNT values below 10 were considered active. Activity score was based on GIPRCNT using the following formula: […]
Score is 0 for GIPRCNT values of 100 or above, 50 for GIPRCNT values of 0, and 100 for GIPRCNT values of -100.
Turning to `COc1cccc2c1C(=O)c1c(O)c3c(c(O)c1C2=O)C[C@@](O)(C(=O)CO)C[C@@H]3OC1CC(N)C(O)C(C)O1` (stereo not given in full), the growth is 81.9% (inactive).

Still in this assay, the particulars now being: 1 µM.
In the case of `COc1cccc2c1C(=O)c1c(O)c3c(c(O)c1C2=O)C[C@@](O)(C(=O)CO)C[C@@H]3OC1CC(N)C(O)C(C)O1` (stereo not given in full), the growth is 5.17% (active).

The assay is the same for the next values; noted with them: 2.5 µM.
On to `COc1cccc2c1C(=O)c1c(O)c3c(c(O)c1C2=O)C[C@@](O)(C(=O)CO)C[C@@H]3OC1CC(N)C(O)C(C)O1` (stereo not given in full), for which the growth is 65.6% (inactive).

Still in this assay, the particulars now being: 10 µM.
Turning to `CCCCCCCCCCCC[N+](C)(C)Cc1ccccc1`, the growth is -21.1% (active).
Turning to `CN1CCN(CCCN2c3ccccc3Sc3ccc(C(F)(F)F)cc32)CC1`, the growth was 70.6% (inactive).
Still for that read-out and setting: then `O=[N+]([O-])C1=C(c2ccccc2)SC=C(c2ccccc2)S1`, with 55.3% (inactive); and `CN(C)C(=S)SC(=S)N(C)C`, with 109% (inactive) and 115% (inactive); and `OC(CN1CCCC2CCCCC21)c1cc2ccccc2c2ccccc12` (stereo not given), with 46% (inactive).
`Nc1nc(=S)c2ncn(C3OC(CO)C(O)C3O)c2[nH]1` (stereo not given): the growth is 126% (inactive) and -1.38% (active).
For the compound `COc1cccc2c1C(=O)c1c(O)c3c(c(O)c1C2=O)C[C@@](O)(C(=O)CO)C[C@@H]3OC1CC(N)C(O)C(C)O1` (stereo not given in full), the growth is -59.2% (active).
On the same count and under the same terms, then `COC1OCC(O)C(O)C1O` (stereo not given), with 105% (inactive); and `Cc1cc(O)c(C(C)C)cc1Cl`, with 111% (inactive); and `CCC(C)(C)c1cc(O)c(C(C)(C)CC)cc1O`, with 10.7% (inactive).
With `NC(=O)SCC(=O)NNc1ccccc1`, the growth is 113% (inactive).
As for `O=C1C=CC(=CC=C2C=CN(CCCCCCCCCCCO)C=C2)C=C1`, the growth is -11% (active).
On to `Clc1ccc(/C=C/c2ccccn2)c(Cl)c1`, for which the growth was 88.4% (inactive).
The same measure, in the same setting: then `NNc1c2ccccc2nc2ccccc12`, with 43.8% (inactive); and `O=C(Nc1ccc(C(=O)O)c(O)c1)c1ccccc1`, with 104% (inactive).
The same measure, in the same setting: then `CC1=CC(C)=Nc2ccc(Cl)cc2N1`, with 108% (inactive).
For `COc1cccc2c1C(=O)c1c(O)c3c(c(O)c1C2=O)C[C@@](O)(C(C)=O)C[C@@H]3OC1CC(N)C(O)C(C)O1` (stereo not given in full), the growth was -70.9% (active).
For `N=S(c1ccccc1[N+](=O)[O-])c1ccccc1[N+](=O)[O-]`, the growth is 84.7% (inactive).
Same read-out and setting: then `CC(C)C(NC(=O)CN)C(=O)O` (stereo not given) (H-Gly-[ξV]-OH), with 83.4% (inactive) and 116% (inactive); and `COC(=O)C1=COC(C)C2C[n+]3ccc4c([nH]c5ccccc54)c3CC12` (stereo not given), with 107% (inactive) and 102% (inactive); and `CCCC1CCC(=C2C(=O)CCC2=O)O1` (stereo not given), with 86.3% (inactive) and 106% (inactive).
Same read-out and setting: then `CO[C@H](C(=O)[C@@H](O)[C@@H](C)O)[C@@H]1Cc2cc3cc(OC4CC(OC5CC(O)C(O)C(C)O5)C(O)C(C)O4)c(C)c(O)c3c(O)c2C(=O)[C@H]1OC1CC(OC2CC(OC3CC(C)(O)C(O)C(C)O3)C(O)C(C)O2)C(O)C(C)O1` (stereo not given in full), with -19.9% (active); and `CCO/C=C1\SC(=S)N(c2cccc(O)c2)C1=O`, with 93.8% (inactive); and `COc1c(O)cc2oc3cc(O)c(CC=C(C)C)c(O)c3c(=O)c2c1CC=C(C)C`, with 105% (inactive).
The same measure, in the same setting: then `CCN1/C(=C/C=C/C=C/c2sc3ccccc3[n+]2CC)Sc2ccccc21`, with -42.3% (active); and `CCCCCCCCCCSC(=N)N`, with 85.9% (inactive).
For `O=C(O)COc1ccc(OCC(=O)O)cc1`, the growth was 20.9% (inactive).
Still for that read-out and setting: then `Nc1c2ccccc2nc2ccccc12`, with 33.8% (inactive) and 69.9% (inactive) and 83.1% (inactive).
`Cc1nc(N=C(N)N)nc2ccc3ccccc3c12`: the growth is 13.7% (inactive).
Same read-out and setting: then `CS(=O)(=O)OC1CC(n2ccc(=O)[nH]c2=O)OC1COC(c1ccccc1)(c1ccccc1)c1ccccc1` (stereo not given), with 99.4% (inactive).
`Oc1ccc(N=Nc2ccccn2)c(O)c1`: the growth is 36.6% (inactive).
For the compound `CCN(CC)c1ccc(NC(C(=O)c2ccccc2)c2ccccc2)cc1` (stereo not given), the growth was 2.75% (active).
The same measure, in the same setting: then `Clc1cc(Cl)c(Cl)nn1`, with 82.8% (inactive).
Take `OCC1OC(n2cnc3c(=S)nc[nH]c32)C(O)C1O` (stereo not given): the growth was 105% (inactive) and 66.2% (inactive).
`O=C1C=C(O)c2ccccc2C1=O.[Ag]`: the growth was 115% (inactive).
For `NC1=C(Cl)C(=O)c2ccccc2C1=O`, the growth is 82.7% (inactive).
Still for that read-out and setting: then `Nc1ccc2cc3ccc(N)cc3nc2c1`, with 95.9% (inactive) and 69.1% (inactive).

For the origin of these results see PubChem BioAssay (NCI).
